According to the supplement of paper PMC10849652:
Targets with a hit are over-represented here; the source holds about 7,900 in all. About 0.6% of all pairs of compound and target were hits.

Columns and labels:
Assay in all cases: log2 fold change, soluble protein after heating vs DMSO (PISA); higher = thermal stabilisation; K562 cells, 10 uM, 30 min; active = over 0.2 and 3.5 SD of the protein, either way, in both replicates (recomputed)
[1] = compound: C1=CC=C(C=C1)[C@H](COC2=CC3=C(C=C2)NC(=O)N3)NC(=O)C4=CC=CN(C4=O)CC5=CC(=C(C=C5)F)F
Summary of the method: (§1)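 K562 cells (2×10^6 cells/mL) were treated with 10 μM compound for 30 min, and aliquots were heated for 3 min over 48°C-58°C. Pooled aliquots were extracted in PBS with 0.5% NP-40 at 4°C, and the supernatant after 21,000xg for 90 min was measured by TMTpro 16plex LC-MS/MS with channel sums equalised. Reported thermal stability, relative to control samples and from duplicates, is a log2 fold change.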

[2] = compound: CC1=C(SC2=C1C(=N[C@H](C3=NN=C(N32)C)CC(=O)N)C4=CC=C(C=C4)Cl)C
Summary of the method: as §1

[3] = compound: CC1=C2C(=CC=C1)N=C(N(C2=O)C3=CC=CC=C3C)CN4C=NC5=C(N=CN=C54)N
Summary of the method: as §1

[4] = compound: Cc1sc2c(c1C)C(c1ccc(Cl)cc1)=N[C@@H](CC(=O)OC(C)(C)C)c1nnc(C)n1-2
Summary of the method: as §1

[5] = compound: c1ccc([C@@H]2C[C@H]2NC2CCNCC2)cc1
Summary of the method: as §1

Measured: log2 fold change

SMAD2 (UniProt Q15796)
Chain of UniProt Q15796 (Q15796 whole entry, looked up): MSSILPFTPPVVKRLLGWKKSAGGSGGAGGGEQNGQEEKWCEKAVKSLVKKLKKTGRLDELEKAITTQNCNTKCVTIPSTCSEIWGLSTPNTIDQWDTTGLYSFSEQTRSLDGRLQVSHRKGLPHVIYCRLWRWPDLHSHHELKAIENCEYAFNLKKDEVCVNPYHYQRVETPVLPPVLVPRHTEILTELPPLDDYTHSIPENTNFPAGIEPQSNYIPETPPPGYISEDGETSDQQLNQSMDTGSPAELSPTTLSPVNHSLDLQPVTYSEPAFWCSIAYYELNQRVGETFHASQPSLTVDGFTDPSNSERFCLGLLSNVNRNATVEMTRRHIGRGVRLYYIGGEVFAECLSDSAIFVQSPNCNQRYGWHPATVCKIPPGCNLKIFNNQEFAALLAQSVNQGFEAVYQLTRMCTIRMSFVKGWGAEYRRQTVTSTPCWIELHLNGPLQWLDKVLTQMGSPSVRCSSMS
inactive: [1] -0.014 | [2] 0.022 | [3] 0.056 | [4] -0.02 | [5] -0.066

TBC1D10B (UniProt Q4KMP7)
Chain of UniProt Q4KMP7 (Q4KMP7 whole entry, looked up): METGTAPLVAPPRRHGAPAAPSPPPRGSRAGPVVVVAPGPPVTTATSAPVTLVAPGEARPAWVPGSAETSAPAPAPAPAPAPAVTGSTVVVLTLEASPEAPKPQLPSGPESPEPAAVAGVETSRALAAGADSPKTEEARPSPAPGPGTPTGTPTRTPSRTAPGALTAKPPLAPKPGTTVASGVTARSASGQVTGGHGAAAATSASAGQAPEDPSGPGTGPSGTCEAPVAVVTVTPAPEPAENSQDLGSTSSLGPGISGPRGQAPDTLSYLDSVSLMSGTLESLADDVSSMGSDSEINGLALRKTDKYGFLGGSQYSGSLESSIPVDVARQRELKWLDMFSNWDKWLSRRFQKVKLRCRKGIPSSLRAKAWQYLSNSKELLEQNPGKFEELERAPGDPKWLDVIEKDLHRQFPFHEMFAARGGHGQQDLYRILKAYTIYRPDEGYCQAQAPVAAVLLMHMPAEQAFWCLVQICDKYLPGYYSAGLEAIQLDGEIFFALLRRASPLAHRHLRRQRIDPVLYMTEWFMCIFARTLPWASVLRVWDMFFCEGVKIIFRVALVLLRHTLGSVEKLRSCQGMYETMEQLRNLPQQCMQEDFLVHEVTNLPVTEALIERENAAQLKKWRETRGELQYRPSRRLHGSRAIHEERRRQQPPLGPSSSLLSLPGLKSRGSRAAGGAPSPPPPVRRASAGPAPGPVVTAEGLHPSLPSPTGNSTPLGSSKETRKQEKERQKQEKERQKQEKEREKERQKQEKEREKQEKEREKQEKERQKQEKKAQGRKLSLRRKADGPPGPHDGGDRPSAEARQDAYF
inactive: [1] -0.021 | [2] 0.062 | [3] 0.014 | [4] -0.026 | [5] 0.006

TBC1D23 (UniProt Q9NUY8)
Chain of UniProt Q9NUY8 (Q9NUY8 whole entry, looked up): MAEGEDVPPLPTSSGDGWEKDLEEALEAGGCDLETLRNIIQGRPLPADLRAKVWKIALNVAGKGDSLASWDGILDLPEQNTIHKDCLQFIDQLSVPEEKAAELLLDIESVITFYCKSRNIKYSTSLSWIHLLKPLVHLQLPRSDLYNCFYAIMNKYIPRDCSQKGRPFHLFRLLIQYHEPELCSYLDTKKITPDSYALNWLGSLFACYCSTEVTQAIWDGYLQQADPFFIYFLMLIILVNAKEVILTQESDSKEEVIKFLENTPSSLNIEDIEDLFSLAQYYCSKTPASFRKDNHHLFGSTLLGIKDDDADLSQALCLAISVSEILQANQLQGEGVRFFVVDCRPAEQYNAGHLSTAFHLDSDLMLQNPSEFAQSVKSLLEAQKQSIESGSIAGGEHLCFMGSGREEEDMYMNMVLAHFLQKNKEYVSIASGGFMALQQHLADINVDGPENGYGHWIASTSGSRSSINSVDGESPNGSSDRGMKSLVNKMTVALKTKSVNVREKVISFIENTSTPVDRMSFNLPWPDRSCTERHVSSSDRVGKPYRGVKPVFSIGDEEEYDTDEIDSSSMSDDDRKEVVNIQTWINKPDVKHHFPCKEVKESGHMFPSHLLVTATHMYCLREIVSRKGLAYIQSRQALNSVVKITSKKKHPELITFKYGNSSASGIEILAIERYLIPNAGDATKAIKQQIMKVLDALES
inactive: [1] -0.039 | [2] 0.068 | [3] 0.034 | [4] -0.003 | [5] -0.037

TARS2 (UniProt Q9BW92)
Chain of UniProt Q9BW92 (Q9BW92 whole entry, looked up): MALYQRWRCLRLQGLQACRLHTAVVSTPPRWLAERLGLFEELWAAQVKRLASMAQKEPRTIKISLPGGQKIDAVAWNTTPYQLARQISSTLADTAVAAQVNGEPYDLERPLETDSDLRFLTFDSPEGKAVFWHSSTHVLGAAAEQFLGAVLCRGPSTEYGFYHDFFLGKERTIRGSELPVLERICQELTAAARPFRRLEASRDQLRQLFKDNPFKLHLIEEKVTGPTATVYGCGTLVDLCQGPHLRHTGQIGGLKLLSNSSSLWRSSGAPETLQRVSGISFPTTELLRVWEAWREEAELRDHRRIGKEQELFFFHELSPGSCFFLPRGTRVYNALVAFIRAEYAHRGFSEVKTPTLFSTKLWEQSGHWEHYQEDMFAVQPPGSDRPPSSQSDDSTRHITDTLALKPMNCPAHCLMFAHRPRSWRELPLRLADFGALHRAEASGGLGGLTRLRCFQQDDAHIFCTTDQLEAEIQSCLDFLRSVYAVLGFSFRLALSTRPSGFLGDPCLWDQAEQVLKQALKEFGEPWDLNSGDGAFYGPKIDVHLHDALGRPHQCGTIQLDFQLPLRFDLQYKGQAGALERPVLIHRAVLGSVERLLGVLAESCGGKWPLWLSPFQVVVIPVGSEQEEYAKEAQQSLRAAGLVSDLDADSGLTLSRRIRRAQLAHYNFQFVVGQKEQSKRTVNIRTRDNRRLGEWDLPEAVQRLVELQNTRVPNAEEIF
inactive: [1] -0.018 | [2] 0.025 | [3] 0.101 | [4] -0.019 | [5] -0.023

TAMM41 isoform 3 (UniProt Q96BW9)
inactive: [1] -0.012 | [2] 0.1 | [3] 0.09 | [4] -0.06 | [5] 0.001

STRN (UniProt O43815)
Chain of UniProt O43815 (O43815 whole entry, looked up): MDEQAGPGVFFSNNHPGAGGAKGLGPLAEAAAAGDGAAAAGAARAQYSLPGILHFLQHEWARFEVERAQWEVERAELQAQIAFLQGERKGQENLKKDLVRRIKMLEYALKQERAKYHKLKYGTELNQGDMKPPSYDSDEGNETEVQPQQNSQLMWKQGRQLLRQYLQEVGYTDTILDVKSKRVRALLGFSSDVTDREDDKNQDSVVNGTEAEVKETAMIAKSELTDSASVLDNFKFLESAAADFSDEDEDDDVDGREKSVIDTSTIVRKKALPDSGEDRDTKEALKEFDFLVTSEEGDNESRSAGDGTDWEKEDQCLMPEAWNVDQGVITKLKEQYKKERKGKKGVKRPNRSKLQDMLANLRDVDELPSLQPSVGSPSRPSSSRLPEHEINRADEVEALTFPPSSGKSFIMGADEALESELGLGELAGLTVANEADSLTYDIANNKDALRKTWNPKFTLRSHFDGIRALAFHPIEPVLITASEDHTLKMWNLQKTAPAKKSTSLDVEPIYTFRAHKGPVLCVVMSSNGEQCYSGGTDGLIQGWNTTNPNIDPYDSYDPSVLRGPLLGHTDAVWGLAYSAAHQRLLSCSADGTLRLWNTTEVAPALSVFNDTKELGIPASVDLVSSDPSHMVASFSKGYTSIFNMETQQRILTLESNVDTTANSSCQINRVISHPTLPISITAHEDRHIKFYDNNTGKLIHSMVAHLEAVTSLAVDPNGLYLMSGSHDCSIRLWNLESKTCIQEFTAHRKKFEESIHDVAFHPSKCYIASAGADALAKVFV
inactive: [1] -0.025 | [2] 0.011 | [3] -0.003 | [4] -0.108 | [5] -0.017

SNX6 (UniProt Q9UNH7)
Chain of UniProt Q9UNH7 (Q9UNH7 whole entry, looked up): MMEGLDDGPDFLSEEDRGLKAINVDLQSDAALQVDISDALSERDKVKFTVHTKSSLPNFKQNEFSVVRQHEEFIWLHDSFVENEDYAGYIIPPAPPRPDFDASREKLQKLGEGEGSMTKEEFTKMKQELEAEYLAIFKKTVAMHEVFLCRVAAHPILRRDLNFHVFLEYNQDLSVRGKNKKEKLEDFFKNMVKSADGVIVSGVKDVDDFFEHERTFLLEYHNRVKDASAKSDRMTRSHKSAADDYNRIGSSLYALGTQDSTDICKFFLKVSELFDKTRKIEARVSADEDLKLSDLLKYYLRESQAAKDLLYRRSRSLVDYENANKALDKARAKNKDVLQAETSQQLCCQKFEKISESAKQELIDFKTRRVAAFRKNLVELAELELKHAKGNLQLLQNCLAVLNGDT
inactive: [1] -0.037 | [2] 0.039 | [3] 0.053 | [4] 0.012 | [5] -0.11

TLK2 isoform 2 (UniProt Q86UE8)
Chain of UniProt Q86UE8 (Q86UE8 whole entry, looked up): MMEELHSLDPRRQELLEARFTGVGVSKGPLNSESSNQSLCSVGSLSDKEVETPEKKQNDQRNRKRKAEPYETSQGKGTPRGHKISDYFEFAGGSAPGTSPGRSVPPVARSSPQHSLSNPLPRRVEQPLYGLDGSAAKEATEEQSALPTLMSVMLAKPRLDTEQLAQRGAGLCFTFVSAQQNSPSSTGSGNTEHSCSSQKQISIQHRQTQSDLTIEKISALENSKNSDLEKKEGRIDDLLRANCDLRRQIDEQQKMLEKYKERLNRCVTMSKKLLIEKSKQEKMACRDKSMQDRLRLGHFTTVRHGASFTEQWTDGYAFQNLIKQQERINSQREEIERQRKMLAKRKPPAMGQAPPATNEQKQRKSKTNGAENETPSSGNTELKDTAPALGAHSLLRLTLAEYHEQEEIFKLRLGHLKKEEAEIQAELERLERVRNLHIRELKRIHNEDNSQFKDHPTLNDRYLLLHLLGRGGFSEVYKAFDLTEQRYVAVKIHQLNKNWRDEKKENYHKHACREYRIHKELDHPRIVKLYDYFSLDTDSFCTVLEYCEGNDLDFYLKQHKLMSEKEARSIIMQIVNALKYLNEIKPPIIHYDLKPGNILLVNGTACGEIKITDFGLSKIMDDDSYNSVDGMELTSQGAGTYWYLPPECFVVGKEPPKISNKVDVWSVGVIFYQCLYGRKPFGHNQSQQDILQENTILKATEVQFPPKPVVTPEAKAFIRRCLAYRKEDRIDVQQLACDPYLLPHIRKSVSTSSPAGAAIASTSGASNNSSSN
inactive: [1] 0.006 | [2] 0.021 | [3] 0.041 | [4] -0.007 | [5] 0.051

SYMPK (UniProt Q92797)
inactive: [1] -0.127 | [2] 0.034 | [3] 0.101 | [4] -0.006 | [5] 0.02
